PubChem BioAssay (NCATS)
Records with an inconclusive call do not appear. Calls come from the whole dose curve; as a rule, active = well fitted inhibition curve with a large enough effect; inconclusive = small, poorly fitted or top-dose-only effect; inactive = no such curve, though single readings can be large or run the other way.

Test: Primary qHTS for small molecule stabilizers of the endoplasmic reticulum resident proteome: Secreted ER Calcium Modulated Protein (SERCaMP) assay (AID 1508630)
Settings: SH-SY5Y GLuc-SERCaMP (Gaussia luciferase released on ER calcium loss) secretion, thapsigargin, luminescence; series mostly up to 38.4 µM; activity change, negative = inhibition: at the top concentration
Outline: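 The SH-SY5Y reporter protocol was run at 3 concentrations up to 38.3 uM (primary) or 11 concentrations (follow-up): 16 h compound, 100 nM thapsigargin for 4 h, then extracellular luciferase luminescence.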
% is set by controls: 0 for no effect and ±100 for the full control effect.

Activity change, negative = inhibition, inactive:
O=C1N[C@@H](Cc2c[nH]c3ccccc23)C(=O)N[C@H]1Cc1c[nH]c2ccccc12 -9.12%
C=C(C)C(=O)OC[C@@H]1CCC[N@+]2(C)CCCCC12 (some centres undefined) -22.8%
C[C@@H]1CC[C@H]2[C@H](C)[C@H]3CC[C@H]4C5[C@@H](O)CC6=CC(=O)CC[C@]6(C)[C@H]5C[C@H]4C3C(=O)N2C1 (some centres undefined) -22.9%
COc1ccccc1/C=C\C(=O)OC[C@@H]1CCCN2CCCC[C@H]12 2.42%
CC1OCC23CC[C@@]4(C)CCC(C)(C)C[C@H]4[C@]2(C)CCC12C3CC[C@@]1(C)C2C(=O)CC(=O)[C@@H]1C (some centres undefined) -15.3%
COc1c(C2=CC(=O)N(C)C2=O)c2c(n1C)C(=O)c1ccccc1C2=O -30%
CC1=CC(=O)CC(C)(C)C1(O)/C=C/C(C)=C/C(=O)O (centres undefined) 0.818%
O=C(O)C(O)C(O)(Cc1ccc(O)cc1)C(=O)O (centres undefined) -22.1%
COc1ccc([C@@H]2[C@@H](O)[C@H](O)[C@@H](C)N2C)cc1OC -12.6%
COc1cc(C(=O)Oc2ccc3c(OC)c4ccoc4nc3c2OC)cc(OC)c1OC -5.66%
CC(C)C1NC(C(=O)O)Cc2c1[nH]c1ccccc21 (centres undefined) -12.4%
COc1c2c(cc3c1C(c1c(O)c4ccccc4oc1=O)N(C)CC3)OCO2 (centres undefined) -10.8%
CN(C)C(=O)OC1=C(c2ccccc2)Sc2ccccc2-n2cccc21 8.35%
COc1cc(/C=C/C(=O)c2c(O)cc(C)oc2=O)ccc1O 20.1%
COc1ccc([C@H]2O[C@@H](c3ccc(OC)c(OC)c3)[C@H](C)[C@@H]2C)cc1OC -15%
COc1cc(C)c(CC/C(C)=C/C=C/C(C)=O)c(C)c1C 19.8%
O=C1Nc2ccccc2C(=O)N2CCC[C@@H]12 -0.369%
COC(=O)C1=COC(O[C@H]2OC(CO)[C@H](O)C(O)C2O)[C@H]2C1C(=O)C[C@@H]2C (some centres undefined) -4.03%
C/C=C(\C)C(=O)O[C@H]1CC(C)=C2C(=O)C=C(C)C2[C@@H]2OC(=O)[C@@](C)(OC(=O)C=C(C)C)C21 (some centres undefined) 30.2%
c1cnc2c(-c3nccc4c3[nH]c3ccccc34)cccc2c1 12.7%
O=C(O)C1CC[C@@](C(=O)O)(c2ccccc2)c2ccccc21 (some centres undefined) -18.4%
Cc1csc(-c2coc3cc(O[C@@H]4O[C@H](CO)[C@@H](O)[C@@H](O)[C@H]4O)ccc3c2=O)n1 -16.7%
Cc1cc(O)c(C)c2c1CC[C@H]1[C@H](C)C(=O)O[C@H]21 -9.68%
C[C@@H]1Oc2ccccc2C=C1/C=C/C(=O)O -12.7%
COc1cccc(C(=O)CC2c3c(c(Br)c4c(c3OC)OCO4)CCN2C)c1 (centres undefined) -10.9%
C[C@H]1OC(=O)CC[C@@H]2[C@]1(C)CCC1[C@@]2(C)CC[C@@]2(C)C3CC(C)(C)CC[C@]3(CO)CC[C@]12C (some centres undefined) -10.2%
COc1cc2c(cc1OC)OC(C)(C)C=C2 7.84%
COC(C)C(C(=O)OCC1=CCN2CC[C@H](O)[C@@H]12)C(C)C (some centres undefined) -14%
N=c1ccn2c(n1)OCC1C2O[C@@H](O)[C@H]1O (some centres undefined) -9.79%
COc1cc2c(cc1OC)C(c1ccccc1)=NCC2 20.2%
COc1ccc(-c2cc3ccccc3c(=O)o2)cc1 -10.2%
COc1cc2c(cc1OC)C1CCC3=C([C@H](C)OC3=O)N1CC2 (some centres undefined) -6.63%
COc1ccc([C@@H](C)C(=O)c2ccc(O)cc2O)cc1 15.6%
COc1ccc(C(=O)N(O)c2ccccc2)cc1 -1.43%
O=c1[nH]c(-c2ccccc2O)nc2ccccc12 2.27%
O=C(NC[C@H](O)c1ccccc1)c1ccccc1 26.3%
COc1c2c(cc3c1C(CC(O)C(C)C)N(C)CC3)OCO2 (centres undefined) 2.54%
CN1CCN(c2ccc(Nc3c4ccccc4nc4ccccc34)cc2)CC1 293%
C/C(Nc1ccc2oc(=O)ccc2c1)=C1/C(=O)CC2[C@@H]1C2(C)C (some centres undefined) 34%
